# Test results from PubChem BioAssay (NCATS).
# Results filed as inconclusive are left out. A call without a number means that no potency is given here. Activity calls are given as the source filed them. Calls come from the whole dose curve.
# Test: A High-Content qHTS Against Drug Library for the Identification of Small Molecules that Inhibit DYT1 Early Onset Primary Dystonia-Associated Cell Pathology (AID 1645839)
# Conditions: HEK293 Flp-In EGFP-delE TorsinA, punctate imaging, 48 h; series mostly up to 46.1 µM
# In short: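 Cells were seeded and left for 24 h, then dosed with compound alongside tetracycline induction of mutant EGFP-TorsinA. They were incubated for 48 h, fixed in 4% paraformaldehyde, permeabilized and imaged for mislocalization (%pathology) and cell count.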
# Potency is the fitted concentration of half-maximal effect.
SMILES,Potency,"% pathology change, negative = correction"
O=C1NC(c2ccccc2)(c2ccccc2)C(=O)N1COP(=O)(O)O,inactive,
CCOC(=O)C(=O)c1csc(NC=O)n1,inactive,
CC1c2ccccc2CN1NC(=O)c1ccc(Cl)c(S(N)(=O)=O)c1 (configuration not stated),inactive,
O=C(O)CNC(=O)CNC(=O)CNC(=O)CSC(=O)c1ccccc1,inactive,
CC(=O)OCC(=O)[C@@]1(O)[C@H](OC(C)=O)C[C@H]2[C@@H]3CCC4=CC(=O)C=C[C@]4(C)[C@@]3(F)[C@@H](O)C[C@@]21C,inactive,
CC(C)C(=O)OCc1cccc(OC(=O)[C@@H]2N3C(=O)[C@@H](NC(=O)Cc4ccccc4)[C@H]3SC2(C)C)c1,inactive,
O=C(O)c1ccccc1Nc1cc(Cl)ccc1C(=O)O,inactive,
CC(C)OP(=O)(CP(=O)(OC(C)C)OC(C)C)OC(C)C,inactive,
O=C(O)c1[nH]n(-c2ccc(S(=O)(=O)O)cc2)c(=O)c1N=Nc1ccc(S(=O)(=O)O)cc1,inactive,
C[N+]1(CC2COC(c3ccccc3)(c3ccccc3)O2)CCCCC1 (configuration not stated),inactive,
CC(C)NC(=O)c1ccc(C=O)cc1,inactive,
CCOC(=O)N1CCC(n2c(=O)[nH]c3cc(Cl)ccc32)CC1,inactive,
C=CC[N+]1([C@H]2C[C@H]3[C@@H]4CC[C@H]5C[C@H](OC(C)=O)[C@@H](N6CCCCC6)C[C@]5(C)[C@H]4CC[C@]3(C)[C@H]2OC(=O)CC)CCCCC1,inactive,
O=C1NCCN1CCN1CCC(c2cn(-c3ccc(F)cc3)c3ccc(Cl)cc23)CC1,11.2 µM (active),
CCCCN(CCCC)C(C(N)=O)c1ccc(OC)cc1 (configuration not stated),inactive,
CC1CN(c2cc3c(cc2F)c(=O)c(C(=O)O)cn3-c2ccc(F)cc2F)CCN1 (configuration not stated),,-2.29% [at 4.63 µM] (inactive)
CC1(C)O[C@@H]2C[C@H]3[C@@H]4CCC5=CC(=O)C=C[C@]5(C)[C@@]4(F)[C@@H](O)C[C@]3(C)[C@]2(C(=O)CO)O1,inactive,
CCN(CC)C(=O)C1CN2CCc3cc(OC)c(OC)cc3C2CC1OC(C)=O (configuration not stated),inactive,
C[C@@]12CCC[C@H]1[C@@H]1CC[C@H]3C[C@@H](O)CC[C@]3(C)[C@H]1CC2,inactive,

SMILES,Potency,"% pathology change, negative = correction"
Cc1ncc(CO)c(CO)c1O,inactive,
CN(C)CCN(Cc1ccsc1)c1ccccn1,inactive,
Cc1cccc(OCC(O)CNC(C)(C)C)c1C (configuration not stated),inactive,
C=C(C)C(=O)OCC(O)CO (configuration not stated),inactive,
CC(C)(C)NCC(O)COc1ccccc1OCC1CCCO1 (configuration not stated),inactive,
CC[N+](CC)(CC)CCOC(=O)C(C1CCCC1)C1CCCC1,inactive,
CC(=O)c1cc2ccccc2s1,inactive,
CN1CCN(N)CC1,inactive,
CC1(C)OC(=O)Nc2ccc(Br)cc21,inactive,
CC(=O)Nc1ccc(S(=O)(=O)Nc2cc(C)on2)cc1,inactive,
CO[C@@H]1[C@@H](O[C@@H]2O[C@H](C)[C@@H](O[C@H]3C[C@@](C)(O)[C@@H](O)[C@H](C)O3)[C@H](N(C)C)[C@H]2O)[C@@H](CC=O)C[C@@H](C)[C@@H](O[C@@H]2CC[C@H](N(C)C)[C@@H](C)O2)/C=C/C=C/C[C@@H](C)OC(=O)C[C@H]1OC(C)=O,inactive,
CCC[C@H](N[C@@H](C)C(=O)N1[C@H](C(=O)O)C[C@@H]2CCCC[C@@H]21)C(=O)OCC,inactive,
CC(C)CCCC(C)NCCC(C)C (configuration not stated),inactive,
Cc1cccc(C)c1NC(=O)c1cc(S(N)(=O)=O)c(Cl)cc1O,inactive,
CN1N=C(C(N)=O)CCC1=O,inactive,
CCNC(=O)NCCCOc1cccc(CN2CCCCC2)c1,inactive,
OC1(c2ccc(Cl)c(C(F)(F)F)c2)CCN(CCCC(c2ccc(F)cc2)c2ccc(F)cc2)CC1,4.47 µM (active),
COc1ccc(CCC(C)=O)cc1,inactive,
